Sm TGR inh – S. mansoni TGR enzyme inhibition | hit rate 3% among 360,000 | Q962Y6 | purified TGR, DTNB reduction, TNB absorbance 405 nm | Potency, µM (doses to about 114 µM), inactives show at the highest dose activity change, negative = inhibition, hits mostly inhibitors; note: potency is the fitted concentration of half-maximal effect; % is set by controls: 0 for no effect and ±100 for the full control effect; nearly all actives have a fitted effect of over 60% in size
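TGR 20 nM + NADPH 100 uM (dispensed conc.), cpd preinc 15 min RT; start with NADPH (500 uM addition) then DTNB (15 mM addition). Kinetic TNB absorbance, 405 nm filter. Four-parameter Hill fit across titration.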
Shiga inhibitor – blocks Shiga toxin action in Vero cells. Vero cells, Shiga toxin protein synthesis inhibition reporter. inhibition, % at 38.7 µM. hit rate 9.2% among 290,000. AID 2315; in the data active = inhibition mostly above about 28%, no sharp cut-off; inactive = mostly below about 43%; note: 0% is about no effect
CHX counter – affects cycloheximide protein synthesis inhibition readout, counter-screen. cell reporter, cycloheximide protein synthesis inhibition counterscreen. max response, %. hit rate 12% among 300,000. AID 2314; in the data active = max response mostly above about 13%, no sharp cut-off; inactive = mostly below about 14%; note: read at 38.3 µM for the half of the compounds with a filed dose; 0% is about no effect
Pf growth 48h – inhibits P. falciparum growth in the first generation, 48 h; Potency, µM (highest dose often 28.7 µM), for inactives: top-dose activity change, negative = inhibition, hits mostly inhibitors; hit rate 5.9% among 310,000; P. falciparum luciferase growth in erythrocytes, 48 h; note: potency is the fitted concentration of half-maximal effect; % is set by controls: 0 for no effect and ±100 for the full control effect
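In quantitative HTS format, infected erythrocytes bearing luciferase-reporter parasites were treated for a single generation at 37 C. Luminescence after adding detection reagent served as the growth measure.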
Pf growth 96h – P. falciparum growth inhibition at 96 hour, primary screen for plastid delayed-death inhibitors; Potency, µM (highest dose often 28.7 µM), without a hit: at the highest dose activity change, negative = inhibition, hits mostly inhibitors; P. falciparum luciferase reporter growth, 96 h; hit rate 6.9% among 320,000; note: potency is the fitted concentration of half-maximal effect; % is set by controls: 0 for no effect and ±100 for the full control effect
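Two-generation exposure (96 h) targets delayed-death phenotype. Reporter parasites carrying integrated firefly luciferase, in red cells at 2% hematocrit and 0.05% parasitemia final, kept at 37 C, 5% CO2; luminescence loss indicates inhibition.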
NS1 inh – influenza NS1 inhibition; Potency, µM (highest dose often 46.1 µM), without a hit: at the top dose activity, positive = more growth; hit rate 0.4% among 270,000; calls by dose curve; note: potency is the fitted concentration of half-maximal effect; actives are rising curves; nearly all actives have a fitted effect of over 50% in size
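In this qHTS, NS1 from influenza A is expressed in budding yeast, where it slows growth. Cells are switched from glucose to 2% galactose medium (pH 6.0, -URA), treated with compound, and growth recovery is read at OD600.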
* = called active by the depositor; i = inactive; ? = inconclusive; nt = no result given; + = active, no number; [ ] = remark or other dose. An excerpt weighted towards active compounds, which were near 21% of everything screened. Unless noted, calls come from the whole dose curve; as a rule, active = well fitted curve in the direction sought with a large enough effect; inconclusive = small, poorly fitted or top-dose-only effect, or another doubt; inactive = no such curve, though single readings can be large; an effect the other way counts as inactive or inconclusive.

SMILES | Sm TGR inh | Shiga inhibitor | CHX counter | Pf growth 48h | Pf growth 96h | NS1 inh
CCc1cccc(NS(=O)(=O)c2ccc3c(c2)N(CC(=O)OC)C(=O)CS3)c1 | 8% | nt | nt | nt | nt | nt
O=C(NCCCO)c1c(O)c2cccc3c2n(c1=O)CCC3 | 4% | 42 | 6 | 3% | -11% | -44%
Cc1ccc(S(=O)(=O)N2CCN(C(=O)COC(=O)CC(C)c3ccccc3)CC2)c(C)c1 (centres undefined) | -1% | nt | nt | ? | 30% | nt
COc1ccc2c(c1)NC(=O)CC(c1ccccc1)=N2 | 6% | 66* | 38* | nt | 107% | -11%
COc1ccc(S(=O)(=O)N2CCCC2)cc1NC(=O)c1ccccc1 | -6% | 18 | -3 | 3% | 12µM* | -1%
COc1cc(NS(=O)(=O)c2ccc(NC(=O)c3ccc(OC)c(Br)c3)cc2)nc(OC)n1 | 0% | nt | nt | nt | nt | nt
Cc1nc2ccc(NC(=O)COc3ccccc3)cc2s1 | 15% | 33 | 23* | 57% | 63% | nt
COC(=O)C1C(=O)C2=C(CC1C)NC(=O)CC2c1ccc(F)cc1 (centres undefined) | 5% | -7 | -3 | 15µM* | 4% | nt
O=C(CCN1C(=O)/C(=C/c2ccccc2)SC1=S)NC1CCS(=O)(=O)C1 (centres undefined) | 2% | 7 | 12 | ? | 13µM* | -7%
Cc1ccc(CNC(=O)CSc2c3c(nc4cc(Cl)ccc24)CCCC3)o1 | 8.9µM* | -11 | 2 | 15µM* | -4% | -47%
Cc1ccc(-c2nc(CN(C)C3CCOC3)c(C)o2)s1 (centres undefined) | -14% | 47 | 25* | 25% | 19% | 0%
O=C(Nc1ccc(Cl)cc1)Nc1nnc(CSCc2ccccc2)s1 | 2% | -1 | -5 | ? | -5% | 6%
Cc1ccc(OCC(=O)NCCNC(=O)c2cnccn2)cc1 | -8% | -7 | -6 | 32% | ? | 1%
Cc1ccc(C(=O)N2c3ccccc3N(Cc3ccccc3)C(=O)C2(C)C)cc1 | 34% | 9 | -4 | 12µM* | 7.4µM* | -75%
COc1ccc(-c2ccc(NS(=O)(=O)c3ccc(NC(C)=O)cc3)cc2)nn1 | -2% | nt | nt | nt | nt | nt
CC(C)(C)C(=O)Nc1ccc2nc(SCC(=O)N3CCc4ccccc43)sc2c1 | -1% | nt | nt | nt | nt | nt
COc1ccc(NC(=O)c2cc(Br)ccc2Cl)c(OC)c1 | -8% | 2 | 7 | 10% | -27% | 7%
CC(=O)NCCc1nc2cc(NC(=O)c3ccc(F)cc3)ccc2n1C | -11% | 44* | 54* | 142% | 296% | -3%
Cc1ccc(NS(=O)(=O)c2ccc(-c3cnc(C4CC4)o3)cc2)cc1N(C)C | 2% | nt | nt | nt | nt | nt
CC(C)(C)C(=O)/C(=C/c1ccncc1)n1cncn1 | nt | -6 | 6 | 7.4µM* | -24% | -7%
COCCN1CC(C(=O)NCCc2nc(C)c(C)s2)CCC1=O (centres undefined) | -1% | 3 | 9 | -3% | 1% | 2%
CCOc1c(Br)ccc2c1sc1nc[nH]c(=O)c12 | -5% | -15 | -8 | -2% | 9.3µM* | -69%
O=C(Nc1ccc2c(c1)OCO2)c1cnccn1 | 2% | 88* | 21* | 487% | 7% | nt
Cn1ccc(C(=O)N/N=C/c2ccncc2)n1 | 1% | 28* | 32* | 4% | -24% | 9%
CCC(=O)c1c[nH]c(C(=O)NCCCn2ccnc2)c1 | 0% | -9 | -3 | 0% | 5% | 13%
SMILES | Sm TGR inh | Shiga inhibitor | CHX counter | Pf growth 48h | Pf growth 96h | NS1 inh
COc1ccc(C(=O)/C=C\c2ccc(NC(=O)c3cccs3)cc2)cc1 | 13% | -2 | -4 | ? | 78% | -4%
COc1ccsc1NC(=O)OCc1ccc(Cl)cc1 | 0% | 44* | 37* | nt | 96% | 0%
COc1ccc(/C=C/C(=O)c2ccc3c(c2)OCO3)c(OC)c1 | 1% | 61* | 59* | 192% | 194% | -22%
O=C1c2oc3ccccc3c(=O)c2C(c2cccc(O)c2)N1Cc1ccc(F)cc1 (centres undefined) | 2% | nt | nt | nt | nt | nt
COc1ccc(S(=O)(=O)N2CCCCC2)cc1NC(=O)c1c(F)cccc1Cl | -4% | nt | nt | 8.3µM* | 2.9µM* | nt
CCOC(=O)N1CCN(S(=O)(=O)c2cccs2)CC1 | -6% | -7 | -3 | -10% | nt | 1%
COc1ccc(NC(=S)NCc2ccccc2)c(OC)c1 | 0% | -9 | -1 | ? | ? | 1%
Cc1ccc(-c2nc3c4ccccc4[nH]c(=O)n3n2)cc1 | 0% | nt | nt | nt | nt | nt
CC(C)n1nccc1NC(=O)Nc1ccccc1 | 6% | 23 | 4 | 4% | 9% | -15%
Cc1ccc(/C=N/NC(=O)c2ccc3ccccc3c2)s1 | -17% | 47* | 28* | 44% | -6% | -26%
Cc1ccc(CC(=O)CCc2ccccc2)cc1 | 6% | nt | nt | 25% | 64% | nt
Cc1ccc(-c2c[n+](CC(=O)Nc3ccccc3C)c3n2CCC3)cc1 | 10% | -4 | -2 | ? | 6.6µM* | -5%
COc1ccccc1N1CCN(/N=C/c2ccc([N+](=O)[O-])cc2)CC1 | 13% | 13 | 21* | 34% | 10µM* | 19%
O=C1CC(N2CCN(c3ccccc3)CC2)C(=O)N1c1cccc(Br)c1 (centres undefined) | -36% | -10 | -7 | 59% | ? | 12%
COc1ccc2cc(C(=O)NCc3ccccc3)c(=Nc3ccc(C(=O)O)cc3)oc2c1 | -1% | 23 | 13 | ? | 0.41µM* | nt
COCCOc1cc(-n2ccnc2SC)c(Cl)cc1Cl | 2% | -3 | -4 | 7% | -3% | -14%
CCc1ccccc1NCc1nnc2n1CCCCC2 | 4% | nt | nt | nt | nt | nt
COc1cc(NC(=O)c2nn(C)c3c2CS(=O)(=O)c2ccccc2-3)cc(OC)c1 | 13% | 14 | 10 | 4% | ? | -7%
COc1cccc(NC(=O)CN2CCN(C(=O)c3ccco3)CC2)c1 | -33% | -2 | -2 | ? | -7% | -1%
